Among all 63,000 compounds or so, about 1,100 (1.7%) were called active. This excerpt belongs to a sample that is enriched for actives. Potency and affinity values are given separately. Values without a mark were called inactive. Cut-off read from the data, not from the text of the source: active = cytotoxicity above about 50%; inactive = the rest.

This assay is described as follows: cytotoxicity in HPDE-C7 cells, cell-based, fluorescence, HTS (AID 430).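 Note: cells exposed to compound for 48 hours before viability readout; 0% = vehicle and 100% = reference cytotoxic drug.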 As to conditions: HPDE-C7 pancreatic duct cells viability, at 10 µM, stronger effect = higher value.
In the case of `CCOC(=O)c1ccc2c(c1)nc(SC/C(O)=C(\C#N)c1nc3ccccc3[nH]1)n2CC`, the cytotoxicity was 16.2%.
Take `COc1ccc(C2C(C(C)=O)=C(C)N=c3s/c(=C/c4ccc5c(c4)OCO5)c(=O)n32)cc1` (stereo not drawn): the cytotoxicity is -4.1%.
Turning to `COc1ccc(N2CCN(c3oc(COc4ccccc4)nc3C#N)CC2)cc1`, the cytotoxicity is -8.8%.
As to `O=C(Nc1ccon1)c1cccc(S(=O)(=O)N2CCCC2)c1`, the cytotoxicity is -18.1%.
Regarding `c1coc(C2Nc3cccc4cccc(c34)N2)c1`, the cytotoxicity was 4.2%.
On to `O=C(NCc1ccccn1)c1cc2cc(Br)ccc2oc1=O`, for which the cytotoxicity was 4.9%.
In the case of `CN(CCOC(=O)c1ccc2c(c1)OCCO2)Cc1ccccc1`, the cytotoxicity was -14%.
Take `COC(=O)C1CCN(C(=O)C(C)Oc2ccc(Cl)cc2Cl)CC1` (stereo not drawn): the cytotoxicity was -16.4%.
Turning to `O=C(c1cccc(F)c1)N1CCN(c2cccc(Cl)c2)CC1`, the cytotoxicity was 36.5%.
In the case of `Cc1cccc2sc(NC(=O)CNS(=O)(=O)c3ccc(Br)s3)nc12`, the cytotoxicity was 1.3%.
As to `O=C(OC1CCOC1=O)c1ccc(S(=O)(=O)N2CCCCCC2)cc1` (stereo not drawn), the cytotoxicity is -10.6%.
`O=C(Nc1ccc(CN2CCOCC2)cc1)c1cc2ccccc2o1`: the cytotoxicity is -0.1%.
Regarding `Cc1[nH]c2ccccc2c1NC(=O)CN1CCN(c2cccc(C(F)(F)F)c2)CC1`, the cytotoxicity was 62.1% (active).
As for `COc1ccccc1N1C(=O)C2C3C=CC(C3)C2C1=O` (stereo not drawn), the cytotoxicity is -6%.
With `O=C(Cn1c(=O)n(-c2cccc(Cl)c2)c(=O)n1CC(=O)N1CCCCC1)N1CCCCC1`, the cytotoxicity was 1%.
As for `Cc1c(NC(=O)OCCSc2nc(N(C)C)nc(N(C)C)n2)sc(=S)n1C`, the cytotoxicity was 59.5% (active).
As for `COC(=O)c1cccc(S(=O)(=O)N2CCN(c3nc4ccccc4s3)CC2)c1`, the cytotoxicity is -5.4%.
`O=C(O)CSc1ncn[nH]1`: the cytotoxicity is 1%.
Turning to `Cc1cc(N2CCN(c3ccccc3)CC2)n2c(n1)nc1ccccc12`, the cytotoxicity is -8.6%.
Consider `CCOC(=O)c1[nH]c2ccc(Br)cc2c1NC(=O)CCN1CCCCC1`, for which the cytotoxicity was 0.6%.
Consider `CC(NC(=O)c1cc2c(=O)n(C)c3ccccc3c2n1C)c1ccc2c(c1)OCCO2` (stereo not drawn), for which the cytotoxicity was 38.8%.
Consider `O=C(CN1CCc2ccccc2C1)Nc1ccccc1N1CCCCCC1`, for which the cytotoxicity was 93.4% (active).
Turning to `Cc1cc(C(C)(C)C)oc1C(=O)N1CCN(C(=O)c2oc(C(C)(C)C)cc2C)CC1`, the cytotoxicity was 4%.
Take `Cc1nc2cc(C(F)(F)F)ccc2n1C1CCN(CC(=O)N2CCOCC2)CC1`: the cytotoxicity was 1.2%.
Consider `COc1ccc(C(O)P(=O)(O)CCc2ccccc2)cc1` (stereo not drawn), for which the cytotoxicity is -28.1%.
Consider `Cc1cccc2cc(C#N)c(SCC(=O)N3CC(=O)Nc4ccccc43)nc12`, for which the cytotoxicity was 53.4% (active).
For `Cc1nn(-c2ccccc2C(=O)O)c(=O)c2ccccc12`, the cytotoxicity was 0.5%.
The value for `CCc1oc2ccccc2c1C(=O)CCN1CCCCC1` was -17.7%; that for `CC(=O)Nc1ccc(S(=O)(=O)c2ccc(N)cc2)cc1` was -11%; that for `CCC1C(O)=C(c2ccccn2)C(=N)N1c1ccccc1` (stereo not drawn) was 0.3%.
Then `CCCn1c(C)nc2c(c1=O)c1nc3ccccc3nc1n2CCC1=CCCCC1`, with -0.4%.
With `Cc1cc(Cl)ccc1N=Cc1c(O)n(C)c(=O)n(C)c1=O`, the cytotoxicity was -4.4%.
With `Cc1ccc2oc(-c3ccc(NC(=O)c4ccc5c(c4)OCO5)cc3)nc2c1`, the cytotoxicity is 71.1% (active).
In the case of `N#Cc1cn(Cc2ccccc2)c2ccccc12`, the cytotoxicity was 6.7%.
Consider `CCC(=O)Nc1nonc1-c1nc2ccccc2n1N(C(=O)CC)C(=O)CC`, for which the cytotoxicity was 54.2% (active).
As to `COc1ccccc1-c1nnc(NC(=O)c2ccccc2F)o1`, the cytotoxicity is 4.8%.
The value for `OCCN1CCN(c2nc(-c3ccccc3)c3cc(Cl)ccc3n2)CC1` was 67.2% (active).
Regarding `COc1ccc(CNCC(=O)Nc2cc(C)nn2-c2nc(C)cc(C)n2)cc1OC`, the cytotoxicity was 52.9% (active).
On to `CC1(C)N=C(C(=O)c2ccccc2)N(O)C1(C)O` (stereo not drawn), for which the cytotoxicity is -11.9%.
Take `Cc1ccccc1Cc1c(C)nc2nc(SCC(=O)NCc3ccco3)nn2c1C`: the cytotoxicity is 12%.
As for `COc1ccc(CNC(=O)C2CC(c3cccc(OC)c3)=NO2)cc1` (stereo not drawn), the cytotoxicity is 36%.
As for `CC1=C(C(=O)Nc2ccccc2)C(c2ccco2)C(C#N)=C(SCC(=O)Nc2cccc(C)c2C)N1` (stereo not drawn), the cytotoxicity is 67% (active).
The value for `C=CCn1c(=O)c(C(=O)Nc2ccccc2O)c(O)c2ccccc21` was -18%; that for `O=C(NC1CCCCC1)N1CCC(n2c(=O)[nH]c3ccccc32)CC1` was -3.9%.
Regarding `CCC(C)N(C(=O)COC(=O)c1cn(CC)c2nc(C)ccc2c1=O)C1CCS(=O)(=O)C1` (stereo not drawn), the cytotoxicity is -10.6%.
Then `CCc1nnc(NC(=O)c2ccc(S(=O)(=O)N(CC(C)C)CC(C)C)cc2)o1`, with 48.8%; and `CCCN1Cc2cccc(C(N)=O)c2C1=O`, with -14.7%; and `CCOc1cc2c(C#N)c(N3CCOCC3)nc(N)c2c(N)n1`, with 23%.
In the case of `CCOc1ccc(OC(=O)c2cccnc2)cc1`, the cytotoxicity is 4.1%.
On to `CCOC(=O)c1c(C)oc2ccc(NS(=O)(=O)c3ccc4c5c(cccc35)C(=O)N4)cc12`, for which the cytotoxicity was 64.4% (active).
As to `Cc1cc(C)nc(NC(=O)NS(=O)(=O)N2CCCCCC2)n1`, the cytotoxicity is -13.1%.
In the case of `Cc1cc(C)n(-c2c(F)c(F)c(CN3CCOCC3)c(F)c2F)n1`, the cytotoxicity was -4.7%.
As to `COc1cc(CNc2ccc(C)c(C)c2)cc(OC)c1OC`, the cytotoxicity is 46.9%.
Consider `O=C(CSc1nc2cc(Cl)ccc2s1)N1CCN(C(=O)c2ccco2)CC1`, for which the cytotoxicity was -2.2%.
The value for `COc1ccc(NC(=O)C2CCCN(c3c4c(nc5ncnn35)CCC4)C2)cc1` (stereo not drawn) was -37.1%; that for `CCOC(=O)C1CCCN(CC(=O)NC2=Nc3ccccc3N=C(C)C2c2ccccc2)C1` (stereo not drawn) was 3.8%; that for `Nn1c(Cc2ccccc2F)nnc1SCC(=O)N1CC(=O)Nc2ccccc21` was -3.4%.
As for `COc1ccc(-c2cnc(SCC(=O)Nc3ccc4c(c3)OCO4)n2Cc2ccco2)cc1`, the cytotoxicity is 5%.
Regarding `COc1cc(CC(=O)NCc2ccc3c(c2)OCO3)cc(OC)c1OC`, the cytotoxicity is -7.2%.
Turning to `COc1ccccc1NC(=O)C1=C(C)NC(SCC(=O)c2ccc(C)cc2)=C(C#N)C1c1ccco1` (stereo not drawn), the cytotoxicity is 36.6%.
The value for `O=C(CSc1nnc(CNC(=O)c2cccs2)o1)NC1CCCCC1` was -2.7%.
Regarding `O=C(C1CCN(c2nnc(-n3cccc3)s2)CC1)N1CCN(Cc2ccc3c(c2)OCO3)CC1`, the cytotoxicity was -3.5%.
The value for `Cc1cccc2cc(CN(Cc3ccc(F)cc3)C(=O)N(C)C)c3nnnn3c12` was 5.9%; that for `Cc1ccc(Cl)cc1NC(=O)CC(O)(C(F)(F)F)C(F)(F)F` was 51.2% (active); that for `Cc1ccc2cc(CN(Cc3ccccc3)Cc3nnnn3C3CCCC3)c(=O)[nH]c2c1` was 53.3% (active).
On to `CCOCc1nnc(NC(=O)CSCc2ccccc2)s1`, for which the cytotoxicity is -3.4%.
Consider `CCc1ccccc1N(CC(=O)N1CCN(c2ccccc2)CC1)S(C)(=O)=O`, for which the cytotoxicity was -3%.
Then `O=C(Nc1scc(-c2ccc(F)cc2)c1C(=O)O)c1ccco1`, with -6.9%; and `N#Cc1nc(Cc2cccc3ccccc23)oc1NCc1ccco1`, with 58.4% (active).
With `O=c1n(Cc2ccccc2Cl)c2sc3c(c2c2ncnn12)CCCC3`, the cytotoxicity is -20.8%.
`C=C1c2ccc(C)cc2NC(=O)N1c1ccccc1`: the cytotoxicity is -11.1%.
`CN1CCN(c2nc(-c3ccccc3)nc3c2oc2ccccc23)CC1`: the cytotoxicity was -10%.
Then `CCCCS(=O)(=O)/C=C\C1C2C=CC(C2)C1S(=O)(=O)CCCC` (stereo not drawn), with -10.1%; and `CCCCn1c(NC(=O)c2ccccc2)c(C#N)c2nc3ccccc3nc21`, with 101% (active); and `CCc1c(C)nc2ncnn2c1N1CCC(C(=O)Nc2cccc(C(C)=O)c2)CC1`, with -7.9%.
The value for `CC(=O)Nc1cccc(NC(=O)c2ccco2)c1` was -14.2%; that for `COc1cc(O)c(NC(C)=O)c2nonc12` was -7.7%; that for `O=c1oc(-c2cc3ccccc3o2)nc2sc3c(c12)CCCC3` was 51.3% (active).
Regarding `C=CCn1c2ccccc2c2nnc(SCN3C(=O)c4ccccc4C3=O)nc21`, the cytotoxicity is 21.1%.
For `COC(=O)c1ccc(NC(=O)c2ccccc2NS(C)(=O)=O)cc1`, the cytotoxicity is 10.7%.
As for `Cc1c(C(=O)O)sc2ncnc(N3CCCCC3C)c12` (stereo not drawn), the cytotoxicity was 9.8%.
On to `Cn1nnc(NC(=O)c2ccccc2F)n1`, for which the cytotoxicity is -4.8%.
Consider `Cc1ccc(S(=O)(=O)N2CCN(C(=O)CSc3nc4ccccc4o3)C2)cc1`, for which the cytotoxicity was -14.7%.
Consider `Cn1c(C(=O)NC2CCCC2)cc2c(=O)n(C)c3ccccc3c21`, for which the cytotoxicity was 3.5%.
On to `CC(=O)Nc1ccc(S(=O)(=O)N2CCSC2c2ccc(C)cc2)cc1` (stereo not drawn), for which the cytotoxicity is 0.6%.
`COc1ccccc1-c1cc(C(F)(F)F)nc(N2CCN(c3ccccc3)CC2)n1`: the cytotoxicity is 29.8%.
`Cc1cc(N2C(=O)C(=O)/C(=C(/O)c3ccc(F)cc3)C2c2ccc(Cl)cc2)no1` (stereo not drawn): the cytotoxicity was 34.6%.
The value for `C=CCNC(=O)c1sc(=S)n(-c2ccc(C(=O)OCC)cc2)c1N` was 2.1%; that for `COc1ccc(C(=O)N(Cc2ccco2)Cc2cc3cc(C)ccc3[nH]c2=O)cc1OC` was 4.2%.
Turning to `c1ccc2c(c1)[nH]c1c(N3CCSCC3)ncnc12`, the cytotoxicity is 44%.
Then `CCCCOc1ccc(C(=O)N2CCC(C)CC2)cc1`, with -20.7%.
For the compound `COC(=O)c1ccc(/C(O)=C(\C#N)c2nc3ccccc3s2)cc1`, the cytotoxicity was 58.4% (active).
With `CCn1cc(C(=O)NC2CCCCCC2)c2cc(OC)c(OC)cc2c1=O`, the cytotoxicity is -1.3%.
For `CCOCCCNC(=O)C(c1ccc(Cl)cc1)N1CCN(C(=O)c2ccco2)CC1` (stereo not drawn), the cytotoxicity is -11.6%.
On to `CCOC(=O)c1sc2nc(NC(=O)C3CC3)sc2c1C`, for which the cytotoxicity was 16%.
For the compound `Cc1ccnc(NC(=O)C2CCN(S(=O)(=O)c3cccc4nsnc34)CC2)c1`, the cytotoxicity is -8.3%.
On to `O=C(O)c1c[nH]ccc1=O`, for which the cytotoxicity was -18.4%.
For the compound `CCCc1ccc(Oc2cn[nH]c2-c2ccc(O)c(C)c2O)cc1`, the cytotoxicity is 103% (active).
